From the antibiotic and cytotoxicity screens of Wong et al. (2023)
Hit rate of the full screen: of about 39,000 compounds, about 500 (1.3%) were called active. The sample holds actives, similar compounds and a random draw of the others, so the mix is not that of the screen.

What follows are compounds tested on S. aureus RN4220 (assay: growth inhibition call (relative growth <= 0.2)). Conditions: 50 µM.
In the case of `c1ccc(CCNc2ccnc3cc4ccccc4cc23)cc1`, the growth inhibition call is reported as “active”. In the case of `Nc1ccc(O)cc1`, the growth inhibition call is reported as “inactive”. In the case of `C[C@H](CO)N1C[C@H](C)[C@H](CN(C)CC2CC2)OCCCC[C@H](C)Oc2ccc(NC(=O)Nc3ccc(C(F)(F)F)cc3)cc2C1=O`, the growth inhibition call is reported as “inactive”. For `O=c1cc(-c2ccccc2)oc2cc(O)ccc12`, the growth inhibition call was “inactive”. `C[C@H](CO)N1C[C@H](C)[C@H](CN(C)Cc2cncnc2)Oc2ncc(C#C[C@@H](C)O)cc2C1=O` was tested, and the growth inhibition call was “inactive”. In the case of `C[C@H]1CN([C@@H](C)CO)C(=O)Cc2cc(NC(=O)Nc3cccc4ccccc34)ccc2O[C@@H]1CN(C)C(=O)Nc1ccc(F)cc1`, the growth inhibition call is reported as “inactive”. In the case of `COc1ccc2c3c([nH]c2c1)[C@H](CO)N(Cc1ccc(cc1)Cl)C[C@]13CCN(CC1)Cc1ccccc1`, the growth inhibition call is reported as “inactive”. For `Cc1noc(C)c1S(=O)(=O)N(C)C[C@@H]1OCCCC[C@@H](C)Oc2ccc(NC(=O)Nc3ccc(C(F)(F)F)cc3)cc2C(=O)N([C@@H](C)CO)C[C@@H]1C`, the growth inhibition call was “inactive”. `O=C(O)c1c(Br)c(Br)c(Br)c(Br)c1-c1c2ccc(=O)cc-2oc2cc(O)ccc12` was tested, and the growth inhibition call was “active”. With `Cn1sc(=O)n(Cc2ccccc2)c1=O` the growth inhibition call was “active”. `COc1ccc(S(=O)(=O)N(C)C[C@H]2Oc3c(NS(=O)(=O)c4c(C)noc4C)cccc3C(=O)N([C@@H](C)CO)C[C@@H]2C)cc1` was tested, and the growth inhibition call was “inactive”. In the case of `Cc1cc(CN)cc(C)c1NC(=O)c1ccc(-c2cc(Cl)ccc2Cl)o1`, the growth inhibition call is reported as “active”. `CS(=O)(=O)c1ccc(C(O)C(CO)NC(=O)C(Cl)Cl)cc1` (configuration not stated) was tested, and the growth inhibition call was “inactive”. For `C[C@@H]1CN([C@H](C)CO)C(=O)c2cc(NC(=O)C3CCCCC3)ccc2O[C@@H](C)CCCCO[C@H]1CN(C)C(=O)Nc1ccc(F)cc1`, the growth inhibition call was “inactive”. In the case of `C=CCOC(=O)[C@H]1[C@@H]2C(=O)O[C@@H](c3ccccc3)[C@@H](c3ccccc3)N2[C@@H](c2ccc(OCCOC(=O)[C@@H]3C[C@@H]4C(=O)N[C@@H](CC(C)C)C(=O)N4[C@@H]3c3ccc(O)cc3)cc2)[C@]12C(=O)Nc1ccccc12`, the growth inhibition call is reported as “inactive”. In the case of `NCC1OC(OC2C(N)CC(N)C(O)C2OC2OC(CO)C(O)C2O)C(N)C(O)C1O.O=S(=O)(O)O` (configuration not stated), the growth inhibition call is reported as “inactive”. `COc1ccccc1CNC(=O)C[C@@H]1CC[C@H]2[C@@H](COC[C@H](O)CN2C(=O)Nc2ccc(F)cc2)O1` was tested, and the growth inhibition call was “inactive”. `COc1ccc(OCCN2CCC(C(=O)N[C@@H](c3ccc(F)cc3)c3ccc4ccccc4n3)CC2)cc1` was tested, and the growth inhibition call was “inactive”. For `C[C@@H]1CN([C@@H](C)CO)C(=O)c2cc(NC(=O)CCN3CCOCC3)ccc2O[C@H]1CN(C)S(=O)(=O)c1ccc(F)cc1`, the growth inhibition call was “inactive”. With `C[C@@H]1CN([C@H](C)CO)C(=O)c2cc(NC(=O)Nc3ccc4c(c3)OCO4)ccc2O[C@@H](C)CCCCO[C@H]1CN(C)Cc1ccc(C(=O)O)cc1` the growth inhibition call was “inactive”. For `O=C1NCCN1c1cccnc1`, the growth inhibition call was “inactive”. `CNC(=O)Cc1ccccc1` was tested, and the growth inhibition call was “inactive”. In the case of `C[C@@H]1CCCCO[C@H](CN(C)S(=O)(=O)c2cn(C)cn2)[C@H](C)CN([C@H](C)CO)C(=O)c2cc(NS(=O)(=O)c3ccccc3)ccc2O1`, the growth inhibition call is reported as “inactive”. In the case of `COc1cccc(OC)c1C(=O)NC1C(=O)N2C1SC(C)(C)C2C(=O)[O-].[Na+]` (configuration not stated), the growth inhibition call is reported as “active”. In the case of `C[C@H]1CCCCO[C@@H](CN(C)C(=O)Nc2ccc(C(F)(F)F)cc2)[C@@H](C)CN([C@@H](C)CO)C(=O)c2cc(NC(=O)NC3CCCCC3)ccc2O1`, the growth inhibition call is reported as “inactive”. With `CC(=O)Oc1cc2c(c(C)c1OC(C)=O)CC=C1[C@@]2(C)CC[C@@]2(C)[C@H]3C[C@](C)(C(=O)O)CC[C@]3(C)CC[C@]12C` the growth inhibition call was “active”. With `COc1ccc(NC(=O)Nc2ccc3c(c2)C(=O)N([C@H](C)CO)C[C@H](C)[C@@H](CN(C)S(=O)(=O)c2ccccc2)OCCCC[C@H](C)O3)cc1` the growth inhibition call was “inactive”. For `C[C@@H]1CN([C@@H](C)CO)C(=O)c2cccc(NS(C)(=O)=O)c2O[C@@H]1CN(C)C(=O)Nc1ccc(C(F)(F)F)cc1`, the growth inhibition call was “active”. For `COc1cc(C(=O)N2CCN(CCN3C(=O)c4cccc5cccc(c45)C3=O)CC2)cc(OC)c1OC`, the growth inhibition call was “inactive”. With `C[C@@H]1CN([C@H](C)CO)C(=O)c2cc(NC(=O)Nc3cccc4ccccc34)ccc2O[C@H]1CN(C)S(=O)(=O)c1ccccc1` the growth inhibition call was “inactive”. For `Cc1ccc2sc(N(CCCN(C)C)C(=O)c3ccc(S(=O)(=O)N(C)C4CCCCC4)cc3)nc2c1C`, the growth inhibition call was “active”. For `C[C@@H]1CCCCO[C@@H](CN(C)S(=O)(=O)c2ccc(F)cc2)[C@H](C)CN([C@@H](C)CO)C(=O)c2cc(NC(=O)CCC(F)(F)F)ccc2O1`, the growth inhibition call was “inactive”. For `Cc1noc(C)c1NC(=O)N(C)C[C@@H]1Oc2ccc(NS(=O)(=O)c3cn(C)cn3)cc2CC(=O)N([C@H](C)CO)C[C@H]1C`, the growth inhibition call was “inactive”. With `COc1ccc(NC(=O)N(C)C[C@H]2OCCCC[C@@H](C)Oc3ccc(NC(=O)Nc4ccccc4)cc3C(=O)N([C@H](C)CO)C[C@H]2C)cc1` the growth inhibition call was “inactive”. For `COc1ccc2c3c([nH]c2c1)[C@@H](CO)N(Cc1ccc(cc1)Cl)C[C@]13CCN(CCc2ccccc2)CC1`, the growth inhibition call was “active”. In the case of `C[C@H](CO)N1C[C@H](C)[C@H](CN(C)S(=O)(=O)c2ccccc2)Oc2ccc(NS(C)(=O)=O)cc2CC1=O`, the growth inhibition call is reported as “inactive”. With `CNC[C@H]1OCCCC[C@@H](C)Oc2ccc(NC(=O)Nc3ccc(C(F)(F)F)cc3)cc2C(=O)N([C@H](C)CO)C[C@@H]1C` the growth inhibition call was “inactive”. `C[C@H](CO)N1C[C@H](C)[C@@H](CN(C)Cc2ccccc2)OCCCC[C@H](C)Oc2ccc(NC(=O)C3CCCCC3)cc2C1=O` was tested, and the growth inhibition call was “inactive”. `Cc1noc(C[C@@H]2C[C@@H]3CN(S(C)(=O)=O)C[C@@H]3O2)n1` was tested, and the growth inhibition call was “inactive”. `COc1ccc(NC(=O)N(C)C[C@H]2Oc3c(NC(=O)c4cc(C)nn4C)cccc3C(=O)N([C@H](C)CO)C[C@H]2C)cc1` was tested, and the growth inhibition call was “inactive”. For `CC(C)NC(=O)N(C)C[C@H]1Oc2ccc(NC(=O)NC3CCCCC3)cc2C(=O)N([C@H](C)CO)C[C@@H]1C`, the growth inhibition call was “inactive”. In the case of `C=CC1=C(C(=O)O)N2C(=O)C(NC(=O)C(=NOCC(=O)O)c3csc(N)n3)C2SC1` (configuration not stated), the growth inhibition call is reported as “inactive”. For `CC1(Cn2ccnn2)C(C(=O)O)N2C(=O)CC2S1(=O)=O` (configuration not stated), the growth inhibition call was “active”. With `O=C(C[C@@H]1C=C[C@@H](NC(=O)CN2CCOCC2)[C@@H](CO)O1)NCCc1ccncc1` the growth inhibition call was “inactive”. With `O=C([O-])c1ccccc1-c1c2cc(I)c(=O)c(I)c-2oc2c(I)c([O-])c(I)cc12.[Na+].[Na+]` the growth inhibition call was “active”. `C[C@H]1CN([C@@H](C)CO)C(=O)Cc2cc(NS(=O)(=O)c3cccs3)ccc2O[C@@H]1CN(C)C(=O)Nc1cccc2ccccc12` was tested, and the growth inhibition call was “inactive”. In the case of `OCC(O)C(O)C(O)C(O)CO` (configuration not stated), the growth inhibition call is reported as “inactive”.
